Lassa entry inh: qHTS for Inhibitors of binding or entry into cells for Lassa Virus | Potency, µM (series often up to 37.9 µM), without a hit: at the highest dose activity change, negative = inhibition, usual class: inhibitors | AID 540256, 2011 | hit rate 1.2% among 300,000 | Lassa virus pseudotype entry inhibition, cell reporter; calls by dose curve; tested in HEK293 cells; note: potency is the fitted concentration of half-maximal effect; % is set by controls: 0 for no effect and ±100 for the full control effect; nearly all actives have a fitted effect of over 50% in size
Shiga inhibitor: A qHTS for Small Molecule Inhibitors of Shiga Toxin; Vero cells, Shiga toxin protein synthesis inhibition reporter; inhibition, % at 38.7 µM; hit rate 9.2% among 290,000; in the data active = inhibition mostly above about 28%, no sharp cut-off; inactive = mostly below about 43%; note: 0% is about no effect
Cycloheximide cs: Cycloheximide Counterscreen for Small Molecule Inhibitors of Shiga Toxin; hit rate 12% among 300,000; AID 2314, 2010; cell reporter, cycloheximide protein synthesis inhibition counterscreen; max response, %; in the data active = max response mostly above about 13%, no sharp cut-off; inactive = mostly below about 14%; note: read at 38.3 µM for the half of the compounds with a filed dose; 0% is about no effect
MARV entry inh: qHTS for inhibitors of binding or entry into cells for Marburg Virus; Potency, µM (titrated, usually from 37.8 µM), without a hit: at the highest dose activity change, negative = inhibition, most hits filed as inhibitors; Marburg virus pseudotyped entry inhibition, cell reporter; hit rate 1.8% among 300,000; calls by dose curve; tested in HEK293 cells; note: potency is the fitted concentration of half-maximal effect; % is set by controls: 0 for no effect and ±100 for the full control effect
* marks the source's active call; other numbers are inactive results; ? = inconclusive; · = no result shown; + = active, no number; [ ] = remark or other dose. Only some compounds are listed: those with a hit (about 12% of all), similar ones and a draw of the others.

SMILES	Lassa entry inh	Shiga inhibitor	Cycloheximide cs	MARV entry inh
O=C(Nc1ccc(Br)cc1)c1cccc(OC(=S)N2CCOCC2)c1	?	50*	19*	?
Cc1ccc(NC(=S)Nc2cccc3ccccc23)cc1F	·	81*	42*	·
CCOC(=O)N1CCN(C(=O)C2CC(c3ccccc3OC)=NO2)CC1 (stereo not drawn)	24%	-6	9	7%
O=c1c2ccccc2nc2sc(Nc3cccc(C(F)(F)F)c3)nn12	11%[46.1 µM]	·	·	·
CCOC(=O)C(=O)NCC(c1cccs1)S(=O)(=O)c1ccc(F)cc1 (stereo not drawn)	-16%	·	·	22%[46.1 µM]
COc1cccc(CNCc2ccc(SC)cc2)c1OC	4%	-3	-1	?
COc1ccc(C2(C(=O)Nc3ccc(C)cc3)CCOCC2)cc1	·	-12	-3	17%[46.1 µM]
COc1ccc(C)cc1NC(=O)Nc1ccccc1	1%	-3	6	0%
Cc1ccc(OCc2cc(C(=O)N(C)Cc3cc(C4CC4)n[nH]3)no2)cc1C	·	32	9	·
CC(=O)Nc1ccc(S(=O)(=O)N2CCN=C2SCc2cccc(C)c2)cc1	?	-18	-1	-26%
CC[C@@]1([C@@H]2O[C@@H]([C@H]3O[C@@](O)(CO)[C@H](C)C[C@@H]3C)C[C@@H]2C)CC[C@@H]([C@]2(C)CCC3(C[C@H](O)[C@@H](C)[C@@H]([C@@H](C)[C@@H](OC)[C@H](C)C(=O)O)O3)O2)O1 (stereo partly drawn)	·	10	-1	·
O=C(Nc1ccc(OC(F)(F)F)cc1)C1CCCN(S(=O)(=O)c2cnc[nH]2)C1 (stereo not drawn)	·	-1	-2	·
c1ccc(CNc2ccc3c(c2)ncn3C2CCCCC2)nc1	7%	46*	22*	-2%
COc1cc2[nH]c3c(=O)n(N)c(=O)[nH]c3c2cc1OC	-6%	-7	-2	-9%[46.1 µM]
Nc1ccc(-c2nc3ccc(-c4nc5ccc(N)cc5[nH]4)cc3[nH]2)cc1	?	-7	0	?
C=CCNC(=O)c1cc2c(=O)c3ccccc3oc2nc1C	?	25	12	16%[46.1 µM]
N#Cc1nc(-c2ccc(Cl)cc2)oc1NCCc1ccccn1	-18%	35*	12*	6%
O=C(CN1N=C(c2ccc(Cl)cc2)CCC1=O)NCCN1CCc2ccccc2C1	15%	-11	-4	6%
Cc1ccc(NC(=O)c2cc3ccccc3o2)cc1Cl	-29%	111*	47*	-2%
CC1(C)CC[C@]2(C(=O)n3ccnc3)CC[C@]3(C)[C@H](C(=O)C=C4[C@@]5(C)C=C(C#N)C(=O)C(C)(C)[C@@H]5CC[C@]43C)[C@@H]2C1	2.5µM*	·	·	2.5µM*
Nc1nc(CSc2n[nH]c(-c3ccccc3)n2)nc(Nc2ccccc2)n1	?	-10	-1	?
COc1cccc(C=O)c1OCCCOc1cccc2cccnc12	·	66*	38*	·
CN(C)/N=C/c1ccc(OS(=O)(=O)c2ccccc2)cc1	15%	64*	47*	16%[46.1 µM]
O=C(N/N=C/c1ccc(COc2ccc(Br)cc2)o1)c1ccco1	-3%	+	22	6%
CCCOC(=O)Nc1ccc(N2CCCCC2)cc1	?	56*	34*	?
SMILES	Lassa entry inh	Shiga inhibitor	Cycloheximide cs	MARV entry inh
Cc1sc2nc(-c3ccco3)oc(=O)c2c1C	0%	-11	14	-7%
Cc1ccc2c(c1)cc(CN(Cc1cccs1)C(=O)c1ccco1)c1nnnn12	16µM*	-9	-6	?
COc1ccc(-c2nn(-c3ccccc3)cc2N)cc1	-12%	183*	61*	?
Cc1ccc(C(=O)OCC(=O)NCc2cccs2)cc1	3%	14	-2	5%
CCCCCOC(=O)c1[nH]c2c(c1C)C(=O)CC(c1ccco1)C2 (stereo not drawn)	?	-7	5	0.46µM*
O=C(O)c1cc(-c2ccccc2)n[nH]1	·	4	-2	·
COc1ccc(-n2ccc3ccccc32)cc1	·	32	25*	·
COc1ccc(NC(=O)n2ncc3cc(Cl)ccc32)cc1OC	·	56*	47*	·
O=C(c1ccc(F)cc1)n1nc(-c2cccnc2)nc1NCc1ccc(F)cc1	0%[46.1 µM]	·	·	?
CCCN(CCC)S(=O)(=O)c1ccc(C(=O)Nc2cc3oc4ccccc4c3cc2OC)cc1	-14%	-11	19*	-14%
Cc1ccc(C(=O)NNC(=O)Cc2ccccc2)cc1	?	75	28*	3%
O=C(Nc1ccc(-c2nnco2)cc1)c1ccccc1	22%	68*	14*	1%
CCc1ccc2oc(-c3ccc(NC(C)=O)cc3)nc2c1	?	145*	61*	?
CCC(C)NC(=O)/C=C1\Sc2ccccc2NC1=O (stereo not drawn)	12%	40	13*	-6%
COc1ccccc1NS(=O)(=O)c1cccc(C(=O)N/N=C/c2ccc3c(c2)OCCO3)c1	10%	53*	28*	0%
COc1ccc(OCCOC(=O)c2[nH]c(C)c(C(C)=O)c2C)cc1	?	30	27*	?
COc1ccccc1C(=O)CN1C(=O)NC2(CCc3ccccc32)C1=O (stereo not drawn)	1%	·	·	14%
CCCN1CCN(C(=O)C2CCN(c3nnc(C)c4c(C)n(-c5ccc(C)cc5)nc34)CC2)CC1	·	-7	-2	·
Cc1ccc(Nc2c(-c3ccco3)nc3ccc(C)cn23)cc1	-19%[46.1 µM]	·	·	0%[46.1 µM]
Cc1nn(CCC(=O)NNC(=S)Nc2ccc(F)cc2)c(C)c1[N+](=O)[O-]	-10%	-6	-1	-2%
Cc1ccc(S(=O)(=O)N[C@@H]2COC(=O)[C@@H](C)COC(=O)C/C=C/[C@H]2C)cc1	·	·	·	7%[14.2 µM]
CC(CN1CCOCC1)OC(=O)c1ccc2c(c1)OCCO2 (stereo not drawn)	4%	66*	61*	2%
NC[C@H](O)c1cc(O)c(O)cc1F	·	·	·	-6%
O=C(NCc1cccs1)C1CC(c2ccc(Cl)cc2)=NO1 (stereo not drawn)	·	54	13*	?
CSc1ccccc1OCc1cc(C(=O)NCCn2nc(C)cc2C)no1	?	6	11*	-22%
SMILES	Lassa entry inh	Shiga inhibitor	Cycloheximide cs	MARV entry inh
CCOc1ccc(CCNC(=O)CN2CCN(Cc3ccc(Cl)cc3)C2=O)cc1OCC	1%[46.1 µM]	·	·	5µM*
COC(=O)c1cccc(C(=O)Nc2cnc3ccccc3c2)n1	-22%	39	18	?
COc1ccc(O)c(/C=N/NC(=S)Nc2cccnc2)c1	·	91*	34*	·
Cc1cccc(NC(=S)N2CCn3cccc3C2c2cccnc2)c1 (stereo not drawn)	-3%	-5	1	?
CCOc1ccc(-c2ccc(SCC)nn2)cc1	?	75*	29*	?
O=C(CNC(=O)c1ccccc1F)N/N=C/c1cccnc1	·	16	31*	·
Cn1c(=O)c2c3c(sc2n2c(SCC(N)=O)nnc12)C[C@H](C(C)(C)C)CC3	·	·	·	-1%
COC(=O)C(Cc1c[nH]c2ccccc12)NC(=O)COc1ccc(Cl)cc1Cl (stereo not drawn)	-18%[46.1 µM]	37	29*	·
CC(C)CNC(=S)NC(=O)c1ccc(Cl)cc1Cl	6%	54*	43*	-26%
COCCn1c(SCC(=O)Nc2nc(C)c(Cl)cc2Cl)nc2ccccc21	23µM*	-18	-3	?
Cc1[nH]c2ccccc2c1N=Nc1ccc(F)cc1	27%	45	19*	?
